# Screening results (PubChem BioAssay)
# Compounds with a hit are over-represented: about 14% of the library has one in this group of screens.
# Pf growth 96h: P. falciparum growth inhibition at 96 hour, primary screen for plastid delayed-death inhibitors; P. falciparum luciferase reporter growth, 96 h; Potency, µM (highest dose often 28.7 µM), for the others: at the top dose activity change, negative = inhibition, hits mostly inhibitors; hit rate 6.9% among 320,000; also: potency is read from the fitted curve at half-maximal effect
#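 Delayed-death screen, second-generation endpoint: infected erythrocytes, 2% hematocrit, 0.05% parasitemia final; 96 hours at 37 C, 5% CO2; luciferase detection reagent; luminescence decrease equals reduced growth.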
# HCMV antiviral: blocks human cytomegalovirus replication; HFF cells, HCMV-luciferase reporter, 72 h; stronger effect = lower value; activity change, negative = inhibition, % at 57.5 µM; hit rate 4.5% among 410,000; in the data active = activity change below about -60%; inconclusive = no clear call, values can overlap the other calls; inactive = above about -39%
#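 Inhibition of viral replication was scored as loss of reporter luminescence in HFFs infected with HCMV-luciferase (MOI 1 PFU/cell) for 72 h; compounds tested at 2 doses, normalized to buffer and Salinomycin controls.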
# Pf growth 48h: inhibits P. falciparum growth in the first generation, 48 h. P. falciparum luciferase growth in erythrocytes, 48 h. Potency, µM (top dose mostly 28.7 µM), inactives show at the highest dose activity change, negative = inhibition, actives largely listed as inhibitors. hit rate 5.9% among 310,000. AID 504832; also: potency is read from the fitted curve at half-maximal effect
#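 Compounds are pin-transferred into medium, infected erythrocytes (2% hematocrit, 0.1% parasitemia final) are added, and plates sit one parasite generation at 37 C in 5% CO2. Detection reagent is then added and luminescence measured.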
# Lassa entry inh: inhibitors of Lassa virus binding or cell entry; Lassa virus pseudotype entry inhibition, cell reporter; Potency, µM (series often up to 37.9 µM), without a hit: top-dose activity change, negative = inhibition, most hits filed as inhibitors; hit rate 1.2% among 300,000; AID 540256; calls by dose curve; tested in HEK293 cells; also: potency is read from the fitted curve at half-maximal effect; nearly all actives have a fitted effect of over 50% in size
# HCV inh: HCV inhibition | Huh7.5.1 HCVcc-Cre infection, luciferase reporter, 44 h | Potency, µM (top dose mostly 41.8 µM), inactives show at the highest dose activity change, negative = inhibition, most hits filed as inhibitors | hit rate 3.4% among 340,000; also: potency is read from the fitted curve at half-maximal effect
#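 Seed cells (1,000/well) for 4 h; treat with compound and infect with HCVcc-Cre, moi about 0.5. Incubate 44 h, then detect luciferase activity.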
# MARV entry inh: blocks Marburg virus binding to or entry into cells; Marburg virus pseudotyped entry inhibition, cell reporter; Potency, µM (titrated, usually from 37.8 µM), inactives show at the highest dose activity change, negative = inhibition, actives largely listed as inhibitors; hit rate 1.8% among 300,000; AID 540276; calls by dose curve; tested in HEK293 cells; also: potency is read from the fitted curve at half-maximal effect
# Starred values were filed as active, the others as inactive; ? = inconclusive; · = no result shown; ! = not active in a repeat; [ ] = another dose, or the depositor's remark. Unless noted, calls follow the shape of the dose curve; as a rule, active = well fitted inhibition curve with a large enough effect; inconclusive = small, poorly fitted or top-dose-only effect, or another doubt; inactive = no such curve, though single readings can be large or run the other way. % is scaled to controls: 0 for no effect and ±100 for the full control effect.
SMILES,Pf growth 96h,HCMV antiviral,Pf growth 48h,Lassa entry inh,HCV inh,MARV entry inh
NCCCn1c(C(=O)c2cc(Cl)c(N)c(Cl)c2)c2ccc([N+](=O)[O-])cc2[n+]1[O-],?,-67*,12µM*,·,?,·
O=C(Nc1ccc(Cl)cn1)C1CCN(S(=O)(=O)c2cccs2)CC1,7%,-72*,-4%,·,11µM*,·
Cc1ccc(NCc2nnc(SCc3ccc(C#N)cc3)n2Cc2ccco2)c(C)c1,·,41,?,6%,-30%,?
C/C=C(\C)C(=O)N[C@@H](c1ccccc1)[C@@H](O)C(=O)O[C@H]1C[C@@]2(O)[C@@H](OC(=O)c3ccccc3)C3[C@](C)(C(=O)[C@H](OC(C)=O)C(=C1C)C2(C)C)[C@H](O)C[C@H]1OC[C@@]31OC(C)=O (stereo partly drawn),?,-39,?,·,?,·
COc1ccc(NC(=S)Nc2ncccc2C)c(OC)c1,?,-63*,19%,-39%,-13%,-29%
O=c1c2cc([N+](=O)[O-])ccc2nc(CN2CCN(c3ccccn3)CC2)n1-c1ccccc1F,13µM*,-20,64%,22%,-13%,14%[46.1 µM]
COc1cc2c3cc1Oc1c(OC)c(OC)cc4c1[C@H](Cc1ccc(cc1)Oc1cc(ccc1O)C[C@H]3N(C)CC2)N(C)CC4,·,-36,·,·,11µM*,·
CCC(O)CNC(=O)NC(=C(Cl)Cl)c1ccc(C)c(F)c1 (stereo not drawn),-26%,-81*,?,·,16µM*,·
Nc1ccn(CCCN2CCN(C(=O)C3CC3)CC2)c(=O)n1,·,22,·,·,·,·
C[C@@H](NC(=O)c1ncn2c1c(=O)[nH]c1ccc(Br)cc12)c1ccccc1,·,-100*,·,·,·,·
CCOC(=O)c1c(NC(=O)CCCOc2ccc(C)cc2)sc2c1CCC(C)C2 (stereo not drawn),·,5,·,3%[46.1 µM],·,·
CCC[C@H]1[C@@H](NC(=O)NCCCC(=O)OCC)CC[C@@]23CCCN2C(=O)CCC[C@@H]13,·,4,·,·,·,·
CC(C)C[C@H]1CN(CCCC[C@H]2CNC(=O)C(=O)N2CC2CCCCC2)C(=O)C(=O)N1CCc1ccc(O)cc1,·,-3,·,·,·,·
CCC(=O)c1ccc(OCC(=O)N2CCN(CC(=O)Nc3ccccc3C(F)(F)F)CC2)cc1,·,?,·,2%[46.1 µM],13µM*,?
COc1cc(CCN2C(=O)c3cccc4cccc(c34)C2=O)c(S(=O)(=O)NCCCO)cc1OC,8.3µM*,7,?,-1%,-8%,-1%
O=C(NCCn1ccc2ccccc21)c1cccc([N+](=O)[O-])c1,27%,-80*,21%,4%,-21%,9%[46.1 µM]
COc1ccc(S(=O)(=O)N2CCN(Cc3nc4ccc(C)cc4o3)CC2)cc1Cl,·,-15,·,12%[46.1 µM],·,·
COc1ccc(Cn2nnnc2C(c2ccc(F)cc2)N2CCN(C3CCCC3)CC2)cc1 (stereo not drawn),0%,38,?,?,?,10µM*
COC(=O)c1ccccc1NC(=O)C(C)n1nc(C)c2c(C)n(-c3ccccc3)nc2c1=O (stereo not drawn),9.3µM*,?,?,·,-16%,·
COCCn1c(SCC(=O)Nc2cccnc2Cl)nc2ccccc21,·,?,·,·,-2%,·
CCOC(=O)C1CCN(C(=O)c2cc(S(=O)(=O)N3CCCCCC3)ccc2OC)CC1,4.1µM*,9,?,-15%,4%[8.37 µM],21%
COc1ccc2cc(/C=N/NC(=O)c3ccc(CN(c4cccc(Cl)c4Cl)S(C)(=O)=O)cc3)c(Cl)nc2c1,?,37,?,?,-16%,0.56µM*
CC(=NNc1cc(C)c2ccccc2n1)c1ccccn1,·,-98*,·,·,·,·
CC1CCCCN1CCCNC(=O)c1ccc2c(c1)sc1nc(-c3ccc(F)cc3)cn12 (stereo not drawn),·,·,·,25%[46.1 µM],·,·
O=[S+]1([O-])C[C@@H](N2CCN(CCO)CC2)[C@@H](COCc2ccccc2)N1,·,·,·,12%[46.1 µM],·,·
SMILES,Pf growth 96h,HCMV antiviral,Pf growth 48h,Lassa entry inh,HCV inh,MARV entry inh
CCOc1c(Cl)cc(CNC(C)(C)CC(C)(C)C)cc1OC,·,-11,10µM*,?,?,?
C=CC[C@@H]1C=C[C@@H](Oc2ccc(OC)cc2)[C@@H](CO)O1,·,·,·,·,·,-15%[14.2 µM]
CCN1CCCC1CNC(=S)Nc1ccc(C(C)=O)cc1 (stereo not drawn),-24%,-10,15µM*,·,-8%,·
O=C(CC(=O)N/N=C/c1ccccc1)NCc1ccccc1,10µM*,?,0%,10%[46.1 µM],7%,-5%[46.1 µM]
CCOc1ccc2ccccc2c1CNCCc1ccc(S(N)(=O)=O)cc1,?,-29,12µM*,·,4%,·
COc1ccc(C(=O)c2c3ccc(OC)cc3[n+]([O-])n2CCCC(N)=O)cc1,?,-12,?,·,13%,·
Cc1ccc(NS(=O)(=O)c2cccc3cccnc23)c(Br)c1,-4%,-82*,-37%,3%[46.1 µM],-4%,-9%[46.1 µM]
Cn1c(C(=O)N2CCCC2)cc2c(=O)n(C)c3ccccc3c21,-21%,-7,·,·,10%,·
CCOc1ccccc1C(=O)N[C@H](C(=O)OCC(=O)Nc1nnc(-c2ccccc2)o1)C(C)C,·,20,·,5%[46.1 µM],-8%,0%[46.1 µM]
C/C(=N\Nc1cc(C)nc(-c2ccccc2O)n1)c1ccccc1,?,?,-86%,10%[46.1 µM],?,-26%[46.1 µM]
Cc1nn(-c2ccccc2)c(Cl)c1/C=N/Nc1nc2ccccc2[nH]1,0.74µM*,45,0.74µM*,·,-6%,0%
O=C(Nc1ccc2c(c1)CCC2)c1ncoc1-c1ccccc1F,14%,?,39%,-7%[46.1 µM],-19%,3%[46.1 µM]
CC(C)Sc1nc2ccc(Br)cc2[nH]1,1%,-102*,33%,7%[46.1 µM],6%,?
CCOC(=O)c1cc2c(ccn2C)n1CC(=O)N1CCC(Cc2ccccc2)CC1,?,-16,10µM*,?,?,?
N=C(N)c1ccc(OCCCCCOc2ccc(C(=N)N)cc2)cc1,0.037µM*,-89*,0.26µM*,?,2.2µM*!,?
COc1cccc(NC(=O)c2c(-c3ccc(C)cc3)nnc3ccccc23)c1,·,0,·,15%[46.1 µM],·,·
COc1ccccc1Nc1ccc([N+](=O)[O-])cc1N,88%,-30,25%,-2%,-10%,19%
CCOC(=O)C1=C(C)NC(=O)NC1/C=C/c1ccccc1OC (stereo not drawn),-21%,-16,2%,?,?,?
CCN1CCc2c(sc(NC(=O)c3ccc(S(=O)(=O)N4CCCC(C)C4)cc3)c2C(=O)OC)C1 (stereo not drawn),·,-39,·,-13%[46.1 µM],·,·
CCc1ccc(CN2CCC(n3nccc3NC(=O)c3ccccc3OC)CC2)o1,·,-13,·,·,·,·
